# Test results published in PubChem BioAssay AID1159580 (chemical genetic matrix, 2015).
# Where “and” joins values, the source holds several entries; their conditions need not be identical. Equal entries are not always repeated. Hit rate of the full screen: of about 5,500 compounds, about 2,000 (36%) were called active. Another 18% or so got no clear call; they are omitted. This is one part of the list. Values without a mark were called inactive. No stated cut-off is given here; in the data, active means normalized growth mostly below about 0.91 (no sharp cut-off); inconclusive means no clear call, values can overlap the other calls; inactive means mostly above about 0.92.
# Test: chemical genetic growth profiling, strain panel (AID 1159580);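 further: tested at 20 µM; growth read once vehicle control cultures reached saturation at 30 °C; 1 = growth at the plate median or of vehicle wells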
# Settings: S. cerevisiae deletion strains, growth OD
smiles,measurement,setting,value
COc1ccc2c(c1)OCC(Cc1ccc(OC)c(OC)c1)C2=O (stereo unspecified),normalized growth,"locus YAL013W, strain DEP1, stronger effect = lower value",0.979
same,normalized growth,"locus YAL021C, strain ccr4, stronger effect = lower value",0.982
same,normalized growth,"locus YAL026C, strain drs2, stronger effect = lower value",0.928
same,normalized growth,"locus YAL030W, strain snc1, stronger effect = lower value",0.972
same,normalized growth,"locus YBL061C, strain skt5, stronger effect = lower value",0.959
same,normalized growth,"locus YBR009C, strain hhf1, stronger effect = lower value",0.941
same,normalized growth,"locus YBR021W, strain FUR4, stronger effect = lower value",0.905
same,normalized growth,"locus YBR023C, strain chs3, stronger effect = lower value",0.958
same,normalized growth,"locus YBR171W, strain sec66, stronger effect = lower value",0.96
same,normalized growth,"locus YBR229C, strain ROT2, stronger effect = lower value",0.993
same,normalized growth,"locus YBR231C, strain swc5, stronger effect = lower value",0.924
same,normalized growth,"locus YBR279W, strain paf1, stronger effect = lower value",0.973
same,normalized growth,"locus YCL011C, strain gbp2, stronger effect = lower value",0.96
same,normalized growth,"locus YCL016C, strain dcc1, stronger effect = lower value",0.969
same,normalized growth,"locus YCL029C, strain bik1, stronger effect = lower value",0.988
same,normalized growth,"locus YCL061C, strain MRC1, stronger effect = lower value",0.923
same,normalized growth,"locus YCL069W, strain vba3, stronger effect = lower value",0.967
same,normalized growth,"locus YCR088W, strain abp1, stronger effect = lower value",0.987
same,normalized growth,"locus YDL005C, strain med2, stronger effect = lower value",0.987
same,normalized growth,"locus YDL035C, strain GPR1, stronger effect = lower value",0.954
same,normalized growth,"locus YDL040C, strain nat1, stronger effect = lower value",0.982
same,normalized growth,"locus YDL074C, strain BRE1, stronger effect = lower value",0.928
same,normalized growth,"locus YDL101C, strain DUN1, stronger effect = lower value",0.982
same,normalized growth,"locus YDL185W, strain tfp1, stronger effect = lower value",0.999
same,normalized growth,"locus YDL192W, strain arf1, stronger effect = lower value",0.986
same,normalized growth,"locus YDR001C, strain nth1, stronger effect = lower value",0.973
same,normalized growth,"locus YDR069C, strain doa4, stronger effect = lower value",0.964
same,normalized growth,"locus YDR101C, strain arx1, stronger effect = lower value",0.974
same,normalized growth,"locus YDR137W, strain rgp1, stronger effect = lower value",0.933
same,normalized growth,"locus YDR159W, strain sac3, stronger effect = lower value",0.873
same,normalized growth,"locus YDR162C, strain NBP2, stronger effect = lower value",0.89
same,normalized growth,"locus YDR195W, strain ref2",1.06
same,normalized growth,"locus YDR297W, strain sur2, stronger effect = lower value",0.949
same,normalized growth,"locus YDR318W, strain mcm21, stronger effect = lower value",0.978
same,normalized growth,"locus YDR334W, strain swr1, stronger effect = lower value",0.98
same,normalized growth,"locus YDR335W, strain msn5, stronger effect = lower value",0.986
same,normalized growth,"locus YDR388W, stronger effect = lower value",1.01
same,normalized growth,"locus YDR392W, strain spt3, stronger effect = lower value",0.544 (active)
same,normalized growth,"locus YDR502C, strain sam2, stronger effect = lower value",0.973
same,normalized growth,"locus YEL003W, strain gim4, stronger effect = lower value",0.947
same,normalized growth,"locus YEL037C, strain rad23, stronger effect = lower value",0.986
same,normalized growth,"locus YEL061C, strain CIN8 (second series), stronger effect = lower value",0.985
same,normalized growth,"locus YEL061C, strain CIN8, stronger effect = lower value",0.987
same,normalized growth,"locus YER015W, strain faa2, stronger effect = lower value",0.968
same,normalized growth,"locus YER016W, strain bim1, stronger effect = lower value",0.976
same,normalized growth,"locus YER110C, stronger effect = lower value",0.988
same,normalized growth,"locus YER111C, strain swi4, stronger effect = lower value",0.982
same,normalized growth,"locus YER155C, strain BEM2 (second series), stronger effect = lower value",0.802 (active)
same,normalized growth,"locus YER155C, strain BEM2, stronger effect = lower value",0.999
same,normalized growth,"locus YER167W, strain BCK2, stronger effect = lower value",0.997
same,normalized growth,"locus YFR010W, strain ubp6, stronger effect = lower value",0.97
same,normalized growth,"locus YGL078C, strain dbp3, stronger effect = lower value",0.998
same,normalized growth,"locus YGL086W, strain mad1, stronger effect = lower value",0.965
same,normalized growth,"locus YGL167C, strain pmr1, stronger effect = lower value",0.964
same,normalized growth,"locus YGL173C, strain kem1, stronger effect = lower value",0.963
same,normalized growth,"locus YGL227W, strain vid30, stronger effect = lower value",0.974
same,normalized growth,"locus YGL240W, strain doc1, stronger effect = lower value",0.898
same,normalized growth,"locus YGL248W, strain PDE1, stronger effect = lower value",0.954
same,normalized growth,"locus YGL253W, strain hxk2, stronger effect = lower value",0.879 (active)
same,normalized growth,"locus YGR078C, strain PAC10, stronger effect = lower value",0.905
same,normalized growth,"locus YGR135W, strain pre9, stronger effect = lower value",0.993
same,normalized growth,"locus YGR252W, strain gcn5, stronger effect = lower value",0.834
same,normalized growth,"locus YHR013C, strain ard1, stronger effect = lower value",0.907
same,normalized growth,"locus YHR027C, strain rpn1, stronger effect = lower value",0.967
same,normalized growth,"locus YHR030C, strain SLT2, stronger effect = lower value",0.989 and 0.988
same,normalized growth,"locus YHR079C, strain IRE1 (second series), stronger effect = lower value",1
same,normalized growth,"locus YHR079C, strain IRE1, stronger effect = lower value",1.01
same,normalized growth,"locus YHR094C, strain hxt1, stronger effect = lower value",1.01
same,normalized growth,"locus YHR129C, strain ARP1, stronger effect = lower value",0.976
same,normalized growth,"locus YHR142W, strain chs7, stronger effect = lower value",0.897
same,normalized growth,"locus YHR200W, strain rpn10, stronger effect = lower value",0.992
same,normalized growth,"locus YIL066C, strain RNR3, stronger effect = lower value",0.915
same,normalized growth,"locus YIL073C, strain SPO22, stronger effect = lower value",0.925
same,normalized growth,"locus YIL125W, strain kgd1, stronger effect = lower value",0.991
same,normalized growth,"locus YIR030C, strain dcg1, stronger effect = lower value",0.99
same,normalized growth,"locus YJL092W, strain hpr5, stronger effect = lower value",0.981
same,normalized growth,"locus YJL095W, strain BCK1 (second series), stronger effect = lower value",0.979
same,normalized growth,"locus YJL095W, strain BCK1, stronger effect = lower value",0.887 and 1.01
same,normalized growth,"locus YJL115W, strain asf1, stronger effect = lower value",0.974
same,normalized growth,"locus YJL129C, strain trk1, stronger effect = lower value",0.892
same,normalized growth,"locus YJL134W, strain LCB3, stronger effect = lower value",0.994
same,normalized growth,"locus YJL154C, strain vps35, stronger effect = lower value",0.98
same,normalized growth,"locus YJL164C, strain tpk1, stronger effect = lower value",0.96
same,normalized growth,"locus YJL166W, strain qcr8, stronger effect = lower value",0.909
same,normalized growth,"locus YJL168C, strain set2, stronger effect = lower value",0.994
same,normalized growth,"locus YJL187C, strain SWE1 (second series), stronger effect = lower value",0.965
same,normalized growth,"locus YJR043C, strain POL32, stronger effect = lower value",0.97
same,normalized growth,"locus YJR066W, strain TOR1, stronger effect = lower value",0.955
same,normalized growth,"locus YJR075W, strain HOC1, stronger effect = lower value",0.972
same,normalized growth,"locus YKL009W, strain mrt4, stronger effect = lower value",0.984
same,normalized growth,"locus YKL068W, stronger effect = lower value",0.982
same,normalized growth,"locus YKL085W, strain MDH1 (second series), stronger effect = lower value",0.995
same,normalized growth,"locus YKL085W, strain MDH1, stronger effect = lower value",0.995
same,normalized growth,"locus YKL160W, strain elf1, stronger effect = lower value",0.955
same,normalized growth,"locus YKR001C, strain vps1, stronger effect = lower value",0.998
same,normalized growth,"locus YKR026C, strain gcn3, stronger effect = lower value",0.976
same,normalized growth,"locus YKR091W, strain srl3, stronger effect = lower value",0.991
same,normalized growth,"locus YLL001W, strain dnm1, stronger effect = lower value",0.897 (active)
same,normalized growth,"locus YLL026W, stronger effect = lower value",0.963
same,normalized growth,"locus YLL041C, strain sdh2, stronger effect = lower value",0.983
same,normalized growth,"locus YLR027C, strain aat2, stronger effect = lower value",0.922 (active)
same,normalized growth,"locus YLR039C, strain RIC1, stronger effect = lower value",0.958
same,normalized growth,"locus YLR058C, strain SHM2, stronger effect = lower value",0.98
same,normalized growth,"locus YLR102C, strain apc9, stronger effect = lower value",0.998
same,normalized growth,"locus YLR113W, strain HOG1, stronger effect = lower value",0.931
same,normalized growth,"locus YLR221C, strain rsa3, stronger effect = lower value",0.922
same,normalized growth,"locus YLR258W, strain gsy2, stronger effect = lower value",0.968
same,normalized growth,"locus YLR262C, strain YPT6 (second series), stronger effect = lower value",0.88
same,normalized growth,"locus YLR262C, strain YPT6, stronger effect = lower value",0.869
same,normalized growth,"locus YLR268W, strain sec22, stronger effect = lower value",0.963
same,normalized growth,"locus YLR320W, strain mms22, stronger effect = lower value",0.879
same,normalized growth,"locus YLR330W, strain CHS5, stronger effect = lower value",0.961
same,normalized growth,"locus YLR342W, strain FKS1 (second series), stronger effect = lower value",0.921
same,normalized growth,"locus YLR342W, strain FKS1, stronger effect = lower value",0.951
same,normalized growth,"locus YLR357W, strain rsc2, stronger effect = lower value",0.945
same,normalized growth,"locus YLR370C, strain arc18, stronger effect = lower value",0.972
same,normalized growth,"locus YLR371W, strain rom2, stronger effect = lower value",0.985
same,normalized growth,"locus YLR384C, strain iki3, stronger effect = lower value",0.976
same,normalized growth,"locus YLR418C, strain cdc73, stronger effect = lower value",0.842
same,normalized growth,"locus YML016C, strain PPZ1, stronger effect = lower value",0.995
same,normalized growth,"locus YML032C, strain rad52, stronger effect = lower value",0.984
same,normalized growth,"locus YML120C, strain ndi1, stronger effect = lower value",0.965
same,normalized growth,"locus YML124C, strain tub3, stronger effect = lower value",0.986
same,normalized growth,"locus YMR058W, strain fet3, stronger effect = lower value",0.938
same,normalized growth,"locus YMR078C, strain ctf18, stronger effect = lower value",1
same,normalized growth,"locus YMR125W, strain sto1, stronger effect = lower value",0.994
same,normalized growth,"locus YMR129W, stronger effect = lower value",0.981
same,normalized growth,"locus YMR205C, strain PFK2, stronger effect = lower value",0.896
same,normalized growth,"locus YMR223W, strain ubp8, stronger effect = lower value",1
same,normalized growth,"locus YMR231W, strain pep5, stronger effect = lower value",0.993
same,normalized growth,"locus YMR307W, strain GAS1, stronger effect = lower value",0.83
same,normalized growth,"locus YNL067W, strain RPL9B, stronger effect = lower value",0.968
same,normalized growth,"locus YNL071W, strain lat1, stronger effect = lower value",0.82 (active)
same,normalized growth,"locus YNL128W, strain TEP1, stronger effect = lower value",0.991
same,normalized growth,"locus YNL183C, strain NPR1, stronger effect = lower value",0.961
same,normalized growth,"locus YNL209W, strain ssb2, stronger effect = lower value",0.987
same,normalized growth,"locus YNL233W, strain BNI4, stronger effect = lower value",0.919
same,normalized growth,"locus YNL248C, strain rpa49, stronger effect = lower value",0.928
same,normalized growth,"locus YNL250W, strain rad50, stronger effect = lower value",0.998
same,normalized growth,"locus YNL271C, strain bni1, stronger effect = lower value",0.989
same,normalized growth,"locus YNL298W, strain CLA4, stronger effect = lower value",0.98
same,normalized growth,"locus YNL307C, strain MCK1, stronger effect = lower value",0.894 (active)
same,normalized growth,"locus YNL322C, strain KRE1 (second series), stronger effect = lower value",0.982
same,normalized growth,"locus YNL322C, strain KRE1, stronger effect = lower value",0.985
same,normalized growth,"locus YNR049C, strain mso1, stronger effect = lower value",0.985
same,normalized growth,"locus YNR052C, strain pop2, stronger effect = lower value",0.989
same,normalized growth,"locus YOL006C, strain TOP1, stronger effect = lower value",0.784
same,normalized growth,"locus YOL012C, strain htz1",0.731
same,normalized growth,"locus YOL147C, strain pex11, stronger effect = lower value",0.98
same,normalized growth,"locus YOR001W, strain rrp6, stronger effect = lower value",0.923
same,normalized growth,"locus YOR061W, strain CKA2, stronger effect = lower value",0.984
same,normalized growth,"locus YOR069W, strain VPS5, stronger effect = lower value",0.993
same,normalized growth,"locus YOR070C, strain gyp1, stronger effect = lower value",0.937
same,normalized growth,"locus YOR080W, strain dia2, stronger effect = lower value",0.967
same,normalized growth,"locus YOR083W, strain WHI5, stronger effect = lower value",0.936
same,normalized growth,"locus YOR106W, strain vam3, stronger effect = lower value",0.978
same,normalized growth,"locus YOR136W, strain idh2, stronger effect = lower value",0.99
same,normalized growth,"locus YOR144C, strain elg1, stronger effect = lower value",0.978
same,normalized growth,"locus YOR184W, strain ser1, stronger effect = lower value",0.884
same,normalized growth,"locus YOR231W, strain MKK1, stronger effect = lower value",1.02
same,normalized growth,"locus YOR265W, strain rbl2, stronger effect = lower value",1
same,normalized growth,"locus YOR270C, strain vph1, stronger effect = lower value",0.821
same,normalized growth,"locus YOR290C, strain snf2, stronger effect = lower value",0.935
same,normalized growth,"locus YOR316C, strain cot1, stronger effect = lower value",1
same,normalized growth,"locus YPL051W, strain arl3, stronger effect = lower value",0.922
same,normalized growth,"locus YPL055C, strain LGE1, stronger effect = lower value",0.896
same,normalized growth,"locus YPL078C, strain atp4, stronger effect = lower value",0.939
same,normalized growth,"locus YPL106C, strain sse1, stronger effect = lower value",0.94
same,normalized growth,"locus YPL240C, strain hsp82, stronger effect = lower value",0.993
same,normalized growth,"locus YPL241C, strain CIN2, stronger effect = lower value",0.99
same,normalized growth,"locus YPL256C, strain CLN2, stronger effect = lower value",1.02
same,normalized growth,"locus YPR119W, strain clb2, stronger effect = lower value",0.98
same,normalized growth,"locus YPR141C, strain kar3, stronger effect = lower value",0.992
same,normalized growth,"locus YPR163C, strain tif3, stronger effect = lower value",0.969
same,normalized growth,"locus YPR167C, strain met16, stronger effect = lower value",0.965
same,normalized growth,"strain wtn01, stronger effect = lower value",0.971
